Test results published in PubChem BioAssay (NCATS).
Several values for one entry are separate records, joined by “and”; a condition that tells them apart may be missing. Identical values can stand only once. Inconclusive results are not listed. Activity calls are given as the source filed them. Unless noted, calls follow the shape of the dose curve; as a rule, active = well fitted curve in the direction sought with a large enough effect; inconclusive = small, poorly fitted or top-dose-only effect, or another doubt; inactive = no such curve, though single readings can be large; an effect the other way counts as inactive or inconclusive.

Legend:
[1] = Cell Viability - MRC5 (AID 434; calls by dose curve;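 also: potency is read from the fitted curve at half-maximal effect; cells exposed to compound for 40 hours at 37 °C; potency reflects cytotoxicity seen as loss of intracellular ATP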); details: MRC5 lung fibroblast viability, qHTS
Outline: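 Decrease in intracellular ATP, quantified by luciferase light output, reflects compound toxicity toward MRC5 cells exposed for 40 hr in complete culture medium. Concentration-response curves, scaled between DMSO and 100 uM tamoxifen, gave AC50 values.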

[2] = Cell Viability - SK-N-SH (AID 435; calls by dose curve;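 also: potency is read from the fitted curve at half-maximal effect; compound exposure lasted 40 h at 37 °C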); details: SK-N-SH neuroblastoma cell viability qHTS
Outline: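 Human neuroblastoma line, 40 h exposure at 37 °C, ATP quantified via luciferase luminescence; DMSO and 100 uM tamoxifen define 0 and 100% inhibition for AC50 fitting.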

[3] = Cell Viability - NIH 3T3 (AID 541); details: NIH 3T3 cell viability, qHTS; activity change, negative = cytotoxicity: at 92.2 µM (top of the series);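 also: plate controls were DMSO alone for no effect and tamoxifen positive control for full effect; nearly all actives have a fitted effect of over 25% in size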
Outline: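 In this cytotoxicity screen, acute toxicity is scored as an ATP drop measured by CellTiter-Glo in NIH 3T3 fibroblasts following a 40 hr, 37 °C incubation with compound.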

[4] = Cell Viability - Mesenchymal (AID 546); details: mesenchymal cells viability, qHTS; activity change, negative = cytotoxicity: at 91.7 µM (top of the series);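 also: cells exposed to compound for 40 hours before reading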
Outline: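 In this qHTS cytotoxicity format, glomerulus-derived human mesenchymal kidney cells received compound for 40 hr, then luciferase-based ATP quantitation. Concentration-response data were fitted with the Hill equation.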

[5] = Cellular Toxicity (caspase-3) HepG2 (AID 654); details: HepG2 caspase-3 activation, luminescence, 0% = DMSO only, 100% = tamoxifen; series mostly up to 92.2 µM;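 also: cells exposed to compound for 16 hours before reading; 0% = DMSO alone and 100% = caspase signal from 100 µM tamoxifen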
Outline: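 Concentration-response AC50 values reflect caspase-3/7 induction in HepG2 cells after 16 hours of compound exposure, quantified by luminescence from liberated aminoluciferin and referenced to 100 uM tamoxifen as full stimulation.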

[6] = Cellular Toxicity (caspase-3) HUV-EC-C (AID 656); details: HUV-EC-C cells, caspase-3 activation (apoptosis), vehicle = 0, 100 µM tamoxifen = 100%; series mostly up to 92.2 µM
Outline: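 Concentration-dependent caspase 3/7 induction was assessed in HUV-EC-C cells exposed for 16 hours. Data scaled between DMSO and tamoxifen (100 uM) controls.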

[7] = Cellular Toxicity (caspase-3) BJ (AID 658); details: BJ fibroblasts, luminescence, normalized: DMSO 0%, staurosporine 100%; series mostly up to 91.7 µM
Outline: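 Plated BJ cells (1000/well) rested 5 hr, received compound for 16 hr at 37 °C, then Caspase-Glo 3/7 reagent for 1 hr at room temperature before luminescence reading.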

[8] = Cellular Toxicity (caspase-3) MRC-5 (AID 659); details: MRC-5 cells, luminescence, normalized: DMSO 0%, 10 µM staurosporine 100%; series mostly up to 91.7 µM
Outline: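 Apoptosis readout in MRC-5 cells: luciferase light generated after caspase 3/7 cleaves a peptide-aminoluciferin substrate, measured post 16 hr compound incubation at 37 °C.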

[9] = Cellular Toxicity (caspase-3) Mesangial (AID 660); details: mesangial cells, normalized: DMSO 0%, 100 µM tamoxifen 100%; series mostly up to 91.7 µM;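 also: combined caspase 3 and 7 activity read by Caspase-Glo luminescence; cells exposed to compound for 16 h before the caspase read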
Outline: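 AC50 values come from Hill-equation fits of caspase 3/7 activation, measured as Caspase-Glo luminescence in human glomerular mesangial cells exposed to compound for 16 h at 37 °C; 100% set by 100 uM tamoxifen.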

[10] = Cellular Toxicity (caspase-3) Hek293 (AID 664); details: HEK293 caspase-3 activation, DMSO = 0%, 100 µM tamoxifen = 100%; series mostly up to 92.2 µM;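 also: cells exposed to compound for 16 h at 37 °C before readout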
Outline: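 Apoptosis readout: Caspase-Glo 3/7 signal in human HEK293 cells following 16-hour compound incubation. Responses scaled between DMSO baseline and 100 uM tamoxifen.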

[11] = Cellular Toxicity (caspase-3) Renal Proximal Tubule (AID 667); details: renal proximal tubule cells, primary cells freshly taken from rat, solvent-only wells 0%, staurosporine 100%; series mostly up to 91.7 µM;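 also: cells exposed to compound for 16 hours at 37 °C before detection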
Outline: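 Caspase-Glo 3/7 read-out, rat primary kidney proximal tubule cells. Compound exposure 16 h, 37 °C; detection after 1 h at RT. Activity scaled to DMSO and 10 uM staurosporine.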

[12] = MultiTox-Fluor Cytotoxicity Assay - LYMP1-003 - Live Cells (AID 962); details: LYMP1-003 lymphoblastoid cells, MultiTox-Fluor live-cell protease fluorescence; series mostly up to 92.2 µM;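 also: 0% = DMSO only and full loss = 92 µM tetraoctylammonium bromide; cytotoxic hits lower the live-cell protease signal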
Outline: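 Human lymphoblastoid line LYMP1-003 in complete culture medium, treated 16 hr with titrated compounds. Viable cells quantified via cell-permeant GF-AFC substrate fluorescence; AC50 derived by Hill fitting.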

[13] = Cell Viability - LYMP1-003 - Assay at 40 hr (AID 964); details: LYMP1-003 lymphoblastoid viability; series mostly up to 92.2 µM; also: % is scaled to controls: 0 for no effect and ±100 for the full control effect; nearly all actives have a fitted effect of over 60% in size
Outline: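 Acute toxicity is scored as a concentration-dependent loss of intracellular ATP in LYMP1-003 cells (2500/well, complete medium) after 40 hr at 37 C, measured by CellTiter-Glo luminescence; AC50 values derive from standard Hill modelling.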

[14] = Cell Viability - LYMP2-011 (AID 969); details: LYMP2-011 lymphoblastoid cells viability; series mostly up to 92.2 µM;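 also: cells exposed to compound for 24 hours; 0% = DMSO only and full inhibition = 92 µM tetraoctylammonium bromide; nearly all actives have a fitted effect of over 60% in size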
Outline: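 Cells seeded at 2500 per well rest 5 hr before compound addition, then incubate 24 hr at 37 C. CellTiter-Glo reagent is added for 30 min at room temperature before luminescence detection.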

[15] = Cell Viability - LYMP2-017 (AID 972); details: LYMP2-017 lymphoblastoid cell viability; series mostly up to 92.2 µM;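 also: cells exposed to compound for 24 hours at 37 °C; % is scaled to controls: 0 for no effect and ±100 for the full control effect; nearly all actives have a fitted effect of over 55% in size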
Outline: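 In this qHTS format, lymphoblastoid cells in complete medium receive test compound for a day at 37 C before ATP content is quantified by luciferase luminescence. Reported AC50 figures come from standard Hill-equation curve fitting.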

[16] = Cell Viability - LYMP2-007 (AID 979); details: LYMP2-007 lymphoblastoid cell viability; series mostly up to 92.2 µM;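 also: cells exposed to compound for 24 h before reading; 0% = DMSO only and the negative end = 92 µM tetraoctylammonium bromide; nearly all actives have a fitted effect of over 60% in size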
Outline: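 Measured via luciferase-based ATP quantitation: lymphoblastoid cells, 24 hr compound exposure at 37 C, AC50 from Hill fits.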

[17] = Cell Viability - LYMP2-010 (AID 981); details: LYMP2-010 lymphoblastoid cell viability, qHTS; series mostly up to 92.2 µM;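 also: cells exposed to compound for 24 hours at 37 °C; % is scaled to controls: 0 for no effect and ±100 for the full control effect; nearly all actives have a fitted effect of over 55% in size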
Outline: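 This 24 hr viability screen uses LYMP2-010 lymphoblastoid cells, quantifies ATP via luciferase luminescence, and derives AC50 from Hill fits of qHTS concentration-response data.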

[18] = Cell Viability - LYMP2-012 (AID 982); details: LYMP2-012 lymphoblastoid cell viability qHTS; series mostly up to 92.2 µM;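 also: cellular ATP by luciferase luminescence where a drop means cytotoxicity; cells exposed to compound for one day before reading; 0% = DMSO only and full loss = 92 µM tetraoctylammonium bromide; nearly all actives have a fitted effect of over 55% in size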
[19] = Cell Viability - LYMP2-018 (AID 985); details: LYMP2-018 lymphoblastoid cells, viability (qHTS); series mostly up to 92.2 µM;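 also: plate controls were DMSO only for no effect and tetraoctylammonium bromide at 92 µM for full effect; nearly all actives have a fitted effect of over 50% in size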
Outline: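 In this qHTS viability assay, cells are treated for 24 hr and cellular ATP is quantified by luciferase-based luminescence, with tetraoctylammonium bromide as positive control.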

[20] = qHTS Assay for Identification of Small Molecule Inducers of Hypoxia Response (AID 2120; active = well fitted curve in the direction sought with a large enough effect in the signal ratio, with a control signal flat, not every such curve was filed as active; the % refers to the signal ratio; also: 0% is about no effect); details: hypoxia response reporter cells, beta-lactamase ratio readout; series mostly up to 104 µM
Outline: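 HRE-bla ME-180, 2500 cells/well, 0.5% dialyzed FBS medium; cpd titration, 17 h 37 degrees C; CCF4 2.5 h RT; Ex 405, Em 460/530 ratio -> %Activity, AC50.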

O=NO
inactive: Potency [1] > 92 µM | Potency [2] > 92 µM | Potency [3] | activity change, negative = cytotoxicity [4] -3.1% and 3.16% | outcome [5] | outcome [6] | outcome [7] | outcome [8] | outcome [9] | outcome [10] | outcome [11] | Potency [12] | Potency [13] | Potency [14] | Potency [15] | Potency [16] | Potency [17] | Potency [18] | Potency [19] | outcome [20]

CC(=O)OC/C=C(\C)CCC=C(C)C
inactive: Potency [1] > 92 µM | Potency [2] > 92 µM | Potency [3] | activity change, negative = cytotoxicity [4] 8.38% | outcome [5] | outcome [6] | outcome [7] | outcome [8] | outcome [9] | outcome [10] | outcome [11] | Potency [12] | Potency [13] | Potency [14] | Potency [15] | Potency [16] | Potency [17] | Potency [18] | Potency [19] | outcome [20]

CCO[Si](CCCN)(OCC)OCC
inactive: Potency [1] > 92 µM | Potency [2] > 92 µM | Potency [3] | activity change, negative = cytotoxicity [4] -8.88% | outcome [5] | outcome [6] | outcome [7] | outcome [8] | outcome [9] | outcome [10] | outcome [11] | Potency [12] | Potency [13] | Potency [14] | Potency [15] | Potency [16] | Potency [17] | Potency [18] | Potency [19] | outcome [20]

Cc1ccccc1C
inactive: Potency [1] > 92 µM | Potency [2] > 92 µM | Potency [3] | activity change, negative = cytotoxicity [4] -15.1% and 9.28% | outcome [5] | outcome [6] | outcome [7] | outcome [8] | outcome [9] | outcome [10] | outcome [11] | Potency [12] | Potency [13] | Potency [14] | Potency [15] | Potency [16] | Potency [17] | Potency [18] | Potency [19] | outcome [20]

Nc1ccc(Cl)cc1Cl
inactive: Potency [1] > 92 µM | Potency [2] > 92 µM | Potency [3] | activity change, negative = cytotoxicity [4] 2.81% | outcome [5] | outcome [6] | outcome [7] | outcome [8] | outcome [9] | outcome [10] | outcome [11] | Potency [12] | Potency [13] | Potency [14] | Potency [15] | Potency [16] | Potency [17] | Potency [18] | Potency [19] | outcome [20]

COC(=O)c1ccc(C)cc1
inactive: Potency [1] > 92 µM | Potency [2] > 92 µM | Potency [3] | activity change, negative = cytotoxicity [4] -2.78% | outcome [5] | outcome [6] | outcome [7] | outcome [8] | outcome [9] | outcome [10] | outcome [11] | Potency [12] | Potency [13] | Potency [14] | Potency [15] | Potency [16] | Potency [17] | Potency [18] | Potency [19] | outcome [20]
